Assay outcomes: PubChem BioAssay, National Center for Advancing Translational Sciences (NCATS)
An excerpt weighted towards active compounds, which were near 7.9% of everything screened.
HT1080 IDH1KD tx: HT-1080 IDH1 knockdown cell toxicity (counter line); 2% of 360,000 active; AID 686971; HT-1080 IDH1 knockdown viability, ATP luminescence, 48 h; Potency, µM (titrated, usually from 46.1 µM), for inactives: at the top dose activity, negative = toxicity, most hits filed as cytotoxic;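 further: 0% = DMSO wells and -100% = cell-free medium wells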
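Viability of IDH1-knockdown HT-1080 fibrosarcoma cells was assessed by CellTiter-Glo after 48 h at 37 °C with titrated compound; concentration-effect curves were classified by fit quality and response size.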
KB-3-1 cytotox: KB-3-1 parental cell cytotoxicity; KB-3-1 viability, CellTiter-Glo ATP luminescence, 72 h; 1.4% of 400,000 active; Potency, µM (titrated, usually from 46.1 µM), actives largely listed as cytotoxic; further: on the % scale 0 is the no-effect control and ±100 the full control effect; nearly all actives have a fitted effect of over 60% in size
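Using CellTiter-Glo luminescence, growth of non-resistant KB-3-1 adenocarcinoma cells is assessed 72 h after pin-tool compound addition at 37 °C. Normalized responses across the concentration series yield fitted curves.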
HT1080NT lethal: kills 2HG-producing HT-1080-NT fibrosarcoma cells. HT-1080-NT fibrosarcoma viability, CellTiter-Glo ATP luminescence, 48 h. Potency, µM (doses to about 46.1 µM), for inactives: at the top dose activity, negative = less viability, hits mostly cytotoxic. 1.6% of 360,000 active. AID 686970;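 further: NT is the 2HG producing partner of a matched IDH1 knockdown line; 0% = DMSO-treated cells and -100% = media-only wells without cells; nearly all actives have a fitted effect of over 55% in size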
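HT-1080-NT; 750 cells/well; 5% FBS RPMI; 48 h compound, 37 degrees C; CellTiter-Glo luminescence; curve fitting and curve-class assignment.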
SW480 rerep: inducers of DNA re-replication in SW480 colon cancer cells; SW480 DNA re-replication, Hoechst DNA content imaging, 48 h; Potency, µM (titrated, usually from 46.1 µM), inactives show top-dose re-replication activation, usual class: activators; 1.8% of 340,000 active; AID 624297; further: % of control where 0% means no effect; nearly all actives have a fitted effect of over 55% in size
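First, 250 cells per well were seeded. Next, compound or vehicle (23 nL) was pinned in, plates sat 48 hr at 37 C. Finally Hoechst was added for 40 min before fluorescence scanning.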
MCF10A rerep: inducers of DNA re-replication in MCF 10A breast cells; MCF 10A DNA re-replication, Hoechst nuclear intensity, 48 h; 2.9% of 350,000 active; Potency, µM (highest dose often 46.1 µM), for the others: top-dose activity, positive = re-replication, usual class: activators; further: % of control where 0% means no effect; nearly all actives have a fitted effect of over 50% in size
KB-V1 MDR tox: kills drug-selected multidrug resistant KB-V1 cells; AID 1347076; 3.4% of 400,000 active; Potency, µM (top dose mostly 46.1 µM), usual class: cytotoxic; KB-V1 MDR cells viability, CellTiter-Glo, 72 h; further: on the % scale 0 is the no-effect control and ±100 the full control effect; nearly all actives have a fitted effect of over 60% in size
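Cytotoxicity via CellTiter-Glo luminescence after 72 h compound exposure at 37 degrees C. Cells: drug-selected KB-V1 line, DMEM phenol-red free plus 10% FBS. Compounds tested at multiple concentrations; normalized data fitted to concentration-effect curves.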
* hit, by the source's call; i = inactive; ? = inconclusive; · = not tested or not shown; [ ] = remark or other dose. The call rests on the fitted dose curve; in most records, active means well fitted curve in the direction sought with a large enough effect; inconclusive means small, poorly fitted or top-dose-only effect, or another doubt; inactive means no such curve, though single readings can be large; an effect the other way counts as inactive or inconclusive. Potency means the concentration at half of the fitted maximal effect.

SMILES | HT1080 IDH1KD tx | KB-3-1 cytotox | HT1080NT lethal | SW480 rerep | MCF10A rerep | KB-V1 MDR tox
Cc1cc(C)c2cc(C(O)c3nnnn3Cc3ccccc3)c(=O)[nH]c2c1 (centres undefined) | 13% | i | 5% | 4.6µM* | 2.6µM* | i
O=c1c([N+](=O)[O-])c(NC2CCCCC2)c2ccccc2n1-c1ccccc1 | 0% | i | -2% | ? | -2% | i
CCNC(=O)N1CCN(CCCC(c2ccc(F)cc2)c2ccc(F)cc2)CC1 | ? | i | 16µM* | -15% | ? | ?
C=CCCC(=O)Nc1ccc(Br)cn1 | ? | ? | ? | 16µM* | 9.2µM* | ?
O=c1c(/C=C(\O)c2ccc(F)cc2)nc2ccccc2n1-c1ccccc1 | 18% | i | 8% | 20% | 6% | i
CCn1c(SCC(=O)NC2CCCCC2C)nnc1-c1ccc(OC)cc1 (centres undefined) | 2% | i | 8% | 1% | -3% | 2.6µM*
CCCCNC(=O)c1ccc2c(c1)ncn2C1CCCCC1 | 4% | i | 10% | -8% | 3% | i
C/C(=N\O)c1ccc2c3ccccc3n(C)c2c1 | -8% | 2.6µM* | -7% | 0% | -1% | ?
C[C@H](CO)N1C[C@H](C)[C@@H](CN(C)CC2CC2)Oc2c(NC(=O)Cc3ccccc3)cccc2C1=O | ? | 6.5µM* | 26µM* | ? | 27% | ?
O=C1N/C(=N\c2ccccn2)SC1Cc1ccc(Cl)cc1 (centres undefined) | -15% | i | -14% | -14% | ? | i
O=C(Cn1cncn1)NCc1cccc(OC(F)F)c1 | 10% | i | 27% | 1% | 10% | i
CC(=O)c1ccccc1NC(=O)c1ccc2c(c1)NC(=O)C(C)S2 (centres undefined) | -8% | ? | -29% | -15% | ? | ?
CCc1cc(-c2n[nH]c(=S)n2Cc2ccccc2)cs1 | 10% | i | 8% | -1% | 3% | 21µM*
Cc1ccccc1-n1sc2cc(F)ccc2c1=O | 21µM* | ? | 18µM* | ? | 16µM* | ?
COc1ccccc1CN(C)C(=O)c1ccccc1SCC(=O)N1CCCC1 | 6% | i | 10% | -9% | 9% | i
CCN(CC(=O)Nc1ccccc1OC)C(=O)CSCC(=O)Nc1ccc(OC)cc1 | ? | i | 18µM* | -4% | -5% | ?
Cc1nc(SCC(=O)NCC2CCCO2)c2c3c(sc2n1)CCC3 (centres undefined) | 0% | · | 2% | -3% | -1% | ·
Cc1ccc2c(c1)c1nc3ccccc3nc1n2CCN1CCOCC1 | -15% | i | -13% | ? | ? | 21µM*
CCCCOc1ccc(NC2=NC3(CCCCC3)N=C(N)N2)cc1 | ? | 15µM* | ? | 4% | ? | i
CN1CC=C2C(C#N)=C(N)C(C#N)(C#N)C(c3cccc(Cl)c3Cl)C2C1 (centres undefined) | -9% | i | -2% | 6% | ? | 21µM*
CC(=O)/C(=N\Nc1ccc(C)cc1)N1CCOCC1 | 5% | i | -26% | -6% | -6% | ?
CCn1c(NCc2cc(OC)ccc2OC)nc2ccccc21 | -4% | i | -5% | -10% | 8% | i
CCOC(=O)c1oc2ccc(S(=O)(=O)N3CCC(C)CC3)cc2c1C | 3% | i | 8% | 1% | 16% | 16µM*
CCN(CC)CCC(c1ccc2c(c1)OCO2)c1c(O)cc(OC)cc1OC (centres undefined) | -15% | i | -6% | -1% | -14% | i
CCCOc1ccccc1C1CC(=O)NC2=C1C(=O)CCC2 (centres undefined) | 8.2µM* | 4.6µM* | 12µM* | 12µM* | 10µM* | ?
c1cc(-c2cc3nc(NC4CCCCC4)ccn3n2)ccc1OCCN1CCOCC1 | 21µM* | ? | 21µM* | · | · | ?
CC(=O)Nc1ccc(-c2ccnc3c2CC(C(=O)Nc2ccccc2)O3)cc1 (centres undefined) | 18µM* | 21µM* | ? | · | · | ?
Cc1cccnc1C(NC(=O)C1CCN(Cc2ccc(Cl)cc2)CC1)c1ccccc1 (centres undefined) | ? | i | ? | · | · | i
